Measurements as given in PubChem BioAssay AID1159580 (chemical genetic matrix, 2015).
Hit rate of the full screen: of about 5,500 compounds, about 2,000 (36%) were called active. About 18% were inconclusive and are not listed. Rule as the data show it: active = normalized growth mostly below about 0.91 (no sharp cut-off); inconclusive = no clear call, values can overlap the other calls; inactive = mostly above about 0.92. The list shows a part of the results.

Experiment: chemical genetic growth profiling, strain panel (AID 1159580);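 also: tested at 20 µM; growth read once vehicle control cultures reached saturation at 30 °C; 1 = growth at the plate median or of vehicle wells; lower values mean less growth of the strain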
Details: growth OD

Measured: normalized growth

COc1cc(O)c(C(=O)O)c(O)c1
inactive: S. cerevisiae deletion strains, locus YJR075W, strain HOC1, hits give low values 1 | S. cerevisiae deletion strains, locus YKL009W, strain mrt4, hits give low values 1.01 | S. cerevisiae deletion strains, locus YKL068W, hits give low values 0.954 | S. cerevisiae deletion strains, locus YKL085W, strain MDH1 (second series), hits give low values 0.961 | S. cerevisiae deletion strains, locus YKL085W, strain MDH1, hits give low values 0.961 | S. cerevisiae deletion strains, locus YKL160W, strain elf1, hits give low values 1 | S. cerevisiae deletion strains, locus YKL190W, strain CNB1, hits give low values 1.01 | S. cerevisiae deletion strains, locus YKR001C, strain vps1, hits give low values 1.02 | S. cerevisiae deletion strains, locus YKR026C, strain gcn3, hits give low values 0.986 | S. cerevisiae deletion strains, locus YKR091W, strain srl3, hits give low values 0.991 | S. cerevisiae deletion strains, locus YLL001W, strain dnm1, hits give low values 0.981 | S. cerevisiae deletion strains, locus YLL026W, hits give low values 1 | S. cerevisiae deletion strains, locus YLL041C, strain sdh2, hits give low values 0.986 | S. cerevisiae deletion strains, locus YLR027C, strain aat2, hits give low values 0.983 | S. cerevisiae deletion strains, locus YLR039C, strain RIC1, hits give low values 1.06 | S. cerevisiae deletion strains, locus YLR058C, strain SHM2, hits give low values 1 | S. cerevisiae deletion strains, locus YLR102C, strain apc9, hits give low values 0.997 | S. cerevisiae deletion strains, locus YLR221C, strain rsa3, hits give low values 1 | S. cerevisiae deletion strains, locus YLR258W, strain gsy2, hits give low values 0.998 | S. cerevisiae deletion strains, locus YLR262C, strain YPT6 (second series), hits give low values 1.02 | S. cerevisiae deletion strains, locus YLR262C, strain YPT6, hits give low values 1.02 | S. cerevisiae deletion strains, locus YLR268W, strain sec22, hits give low values 0.995 | S. cerevisiae deletion strains, locus YLR320W, strain mms22, hits give low values 1.01 | S. cerevisiae deletion strains, locus YLR330W, strain CHS5, hits give low values 0.991 | S. cerevisiae deletion strains, locus YLR342W, strain FKS1 (second series), hits give low values 1.06 | S. cerevisiae deletion strains, locus YLR342W, strain FKS1, hits give low values 0.99 | S. cerevisiae deletion strains, locus YLR357W, strain rsc2, hits give low values 1.01 | S. cerevisiae deletion strains, locus YLR370C, strain arc18, hits give low values 0.99 | S. cerevisiae deletion strains, locus YLR371W, strain rom2, hits give low values 0.999 | S. cerevisiae deletion strains, locus YLR384C, strain iki3, hits give low values 0.985 | S. cerevisiae deletion strains, locus YLR418C, strain cdc73, hits give low values 1.01 | S. cerevisiae deletion strains, locus YML016C, strain PPZ1, hits give low values 0.999 | S. cerevisiae deletion strains, locus YML032C, strain rad52, hits give low values 1.04 | S. cerevisiae deletion strains, locus YML120C, strain ndi1, hits give low values 0.998 | S. cerevisiae deletion strains, locus YML124C, strain tub3, hits give low values 0.992 | S. cerevisiae deletion strains, locus YMR058W, strain fet3, hits give low values 0.999 | S. cerevisiae deletion strains, locus YMR078C, strain ctf18, hits give low values 1.01 | S. cerevisiae deletion strains, locus YMR125W, strain sto1, hits give low values 0.973 | S. cerevisiae deletion strains, locus YMR129W, hits give low values 0.986 | S. cerevisiae deletion strains, locus YMR205C, strain PFK2, hits give low values 1.01 | S. cerevisiae deletion strains, locus YMR223W, strain ubp8, hits give low values 1.03 | S. cerevisiae deletion strains, locus YMR231W, strain pep5, hits give low values 0.984 | S. cerevisiae deletion strains, locus YMR263W, strain SAP30, hits give low values 1 | S. cerevisiae deletion strains, locus YMR307W, strain GAS1, hits give low values 1.03 | S. cerevisiae deletion strains, locus YNL067W, strain RPL9B, hits give low values 1 | S. cerevisiae deletion strains, locus YNL071W, strain lat1, hits give low values 0.99 | S. cerevisiae deletion strains, locus YNL128W, strain TEP1, hits give low values 1 | S. cerevisiae deletion strains, locus YNL153C, strain GIM3, hits give low values 0.998 | S. cerevisiae deletion strains, locus YNL183C, strain NPR1, hits give low values 0.84 | S. cerevisiae deletion strains, locus YNL209W, strain ssb2, hits give low values 0.981 | S. cerevisiae deletion strains, locus YNL233W, strain BNI4, hits give low values 1.01 | S. cerevisiae deletion strains, locus YNL248C, strain rpa49, hits give low values 0.992 | S. cerevisiae deletion strains, locus YNL250W, strain rad50, hits give low values 0.97 | S. cerevisiae deletion strains, locus YNL271C, strain bni1, hits give low values 0.945 | S. cerevisiae deletion strains, locus YNL298W, strain CLA4, hits give low values 0.977 | S. cerevisiae deletion strains, locus YNL307C, strain MCK1, hits give low values 1.02 | S. cerevisiae deletion strains, locus YNL322C, strain KRE1 (second series), hits give low values 0.972 | S. cerevisiae deletion strains, locus YNL322C, strain KRE1, hits give low values 0.99 | S. cerevisiae deletion strains, locus YNR049C, strain mso1, hits give low values 0.98 | S. cerevisiae deletion strains, locus YNR052C, strain pop2, hits give low values 1.02 | S. cerevisiae deletion strains, locus YOL006C, strain TOP1, hits give low values 1.04 | S. cerevisiae deletion strains, locus YOL012C, strain htz1 0.943 | S. cerevisiae deletion strains, locus YOL147C, strain pex11, hits give low values 1 | S. cerevisiae deletion strains, locus YOR001W, strain rrp6, hits give low values 0.999 | S. cerevisiae deletion strains, locus YOR061W, strain CKA2, hits give low values 1.01 | S. cerevisiae deletion strains, locus YOR069W, strain VPS5, hits give low values 0.993 | S. cerevisiae deletion strains, locus YOR070C, strain gyp1, hits give low values 0.994 | S. cerevisiae deletion strains, locus YOR080W, strain dia2, hits give low values 1 | S. cerevisiae deletion strains, locus YOR083W, strain WHI5, hits give low values 1.01 | S. cerevisiae deletion strains, locus YOR106W, strain vam3, hits give low values 1.01 | S. cerevisiae deletion strains, locus YOR136W, strain idh2, hits give low values 1.03 | S. cerevisiae deletion strains, locus YOR144C, strain elg1, hits give low values 1 | S. cerevisiae deletion strains, locus YOR184W, strain ser1, hits give low values 1.04 | S. cerevisiae deletion strains, locus YOR231W, strain MKK1, hits give low values 0.885 | S. cerevisiae deletion strains, locus YOR265W, strain rbl2, hits give low values 0.997 | S. cerevisiae deletion strains, locus YOR270C, strain vph1, hits give low values 1.02 | S. cerevisiae deletion strains, locus YOR290C, strain snf2, hits give low values 1.01 | S. cerevisiae deletion strains, locus YOR316C, strain cot1, hits give low values 1 | S. cerevisiae deletion strains, locus YPL051W, strain arl3, hits give low values 0.986 | S. cerevisiae deletion strains, locus YPL055C, strain LGE1, hits give low values 1.01 | S. cerevisiae deletion strains, locus YPL078C, strain atp4, hits give low values 0.992 | S. cerevisiae deletion strains, locus YPL106C, strain sse1, hits give low values 0.982 | S. cerevisiae deletion strains, locus YPL240C, strain hsp82, hits give low values 1 | S. cerevisiae deletion strains, locus YPL241C, strain CIN2, hits give low values 0.997 | S. cerevisiae deletion strains, locus YPR119W, strain clb2, hits give low values 0.987 | S. cerevisiae deletion strains, locus YPR141C, strain kar3, hits give low values 0.968 | S. cerevisiae deletion strains, locus YPR163C, strain tif3, hits give low values 1.01 | S. cerevisiae deletion strains, locus YPR167C, strain met16, hits give low values 1 | S. cerevisiae deletion strains, strain wtn01, hits give low values 1.01 | S. cerevisiae strains, strain wild type, hits give low values 1
active: S. cerevisiae deletion strains, locus YLR113W, strain HOG1, hits give low values 0.83 | S. cerevisiae deletion strains, locus YPL256C, strain CLN2, hits give low values 0.824
